In PubChem BioAssay (NCATS) one finds Potency data, which are given here for 20 compounds.

Values joined by “and” are separate entries in the source; they are usually repeats but may differ in a detail not shown here. Equal entries are not always repeated. Inconclusive results are not listed. Some compounds were tested as several samples or in several runs, with calls that do not always agree. Active and inactive are the calls of the source. Calls come from the whole dose curve; as a rule, active = well fitted curve in the direction sought with a large enough effect; inconclusive = small, poorly fitted or top-dose-only effect, or another doubt; inactive = no such curve, though single readings can be large; an effect the other way counts as inactive or inconclusive.

The target in assay [1] is Glutathione peroxidase 1 (Homo sapiens) (UniProt P07203). Nature of the assay: Primary qHTS Assay for Inhibitors of Recombinant Selenoprotein Glutathione Peroxidase 1 (GPX1) (AID 1845191). Note: nearly all actives have a fitted effect of over 65% in size. In a few lines:
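GR-coupled readout: NADPH consumption tracked by fluorescence, ex 340/em 450 nm, at t=0 and after 15 min at RT. Final mix 10 nM GPX1, 1 mM GSH, 0.5 mM CHP, 0.5 mM NADPH, 100 nM GR, 0.01% BSA, following 30 min enzyme–compound preincubation.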
A general note: Quantitative high-throughput screening tests each substance at several concentrations.

Assay [2] concerns the target Phospholipid hydroperoxide glutathione peroxidase GPX4 (Homo sapiens) (UniProt P36969). Nature of the assay: Primary qHTS Assay for Inhibitors of Recombinant Selenoprotein Glutathione Peroxidase 4 (GPX4) (AID 1845192). Note: nearly all actives have a fitted effect of over 65% in size. Note: potency is the fitted concentration of half-maximal effect. In a few lines:
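Steps: GPX4 plus compound, 30 min RT; add GR/GSH/NADPH master mix; start with cumene hydroperoxide; read 340/450 nm fluorescence at 0 and 15 min. Finals were 200 nM GPX4, 1 mM GSH, 0.5 mM CHP, 0.5 mM NADPH, 100 nM GR.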

Assay [3] concerns the target Luciferin 4-monooxygenase (Photinus pyralis) (UniProt P08659). Nature of the assay: Primary firefly luciferase (FLuc) qHTS assay for identification of artifact compounds. (AID 1845220). Note: nearly all actives have a fitted effect of over 60% in size. Note: potency is the fitted concentration of half-maximal effect. In a few lines:
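Titrated compounds were incubated 15 min at RT, protected from light, with luciferin and ATP at 10 uM; reaction started with 10 nM FLuc, luminescence imaged at 5 min, and concentration-response fitted by Hill equation.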

Assay [4] can be described thus: Primary fluorescence-based thiol-reactive (MSTI) qHTS assay for identification of artifact compounds. (AID 1845221). Note: nearly all actives have a fitted effect of over 65% in size. Note: potency is the fitted concentration of half-maximal effect. In a few lines:
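A multi-concentration qHTS design tested compounds against 4 uM MSTI, pH 7.4 phosphate-buffered saline. Plates were protected from light for 1 h at room temperature before imaging fluorescence.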

The subject of assay [5] is Nanoluciferase (engineered Oplophorus gracilirostris luciferase). Nature of the assay: Primary Nanoluciferase (NLuc) qHTS assay for identification of artifact compounds. (AID 1845222).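 Note: NLuc secreted into diluted conditioned medium of S16 cells; series mostly up to about 54 µM.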 In a few lines: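 qHTS format, against NLuc in S16 cell-conditioned medium. Nano-Glo substrate 1:100 was added after 15 min at room temperature. Luminescence was taken after a further 5 min.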

A short description of assay [6]: Quantitative High-Throughput drug screen in 47 multiple myeloma cell lines against the NCATS MIPE library collection: FR4_PLB cell viability assay (AID 1918924; note: nearly all actives have a fitted effect of over 35% in size; note: potency is the fitted concentration of half-maximal effect). In a few lines:
(§1)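 We plated 500 myeloma cells per well, pinned in MIPE 4.0 compounds, and incubated for 48 hours at 37C. ATP was then quantified with CellTiter-Glo, with DMSO and media-only wells defining 100% and 0%.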

Assay [7] can be described thus: Quantitative High-Throughput drug screen in 47 multiple myeloma cell lines against the NCATS MIPE library collection: Delta47_JCRB cell viability assay (AID 1918925; note: nearly all actives have a fitted effect of over 45% in size; note: potency is the fitted concentration of half-maximal effect). Summed up:
(§2)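 Approved and investigational drugs from MIPE 4.0 were added by pin tool to 500 cells per well. After 48 hours at 37C, ATP-based CellTiter-Glo luminescence indicated remaining viability.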

The nature of assay [8]: Quantitative High-Throughput drug screen in 47 multiple myeloma cell lines against the NCATS MIPE library collection: EJM_DSMZ cell viability assay (AID 1918926; note: nearly all actives have a fitted effect of over 30% in size; note: potency is the fitted concentration of half-maximal effect). Summed up: as §2
A short description of assay [9]: Quantitative High-Throughput drug screen in 47 multiple myeloma cell lines against the NCATS MIPE library collection: AMO1_DSMZ cell viability assay (AID 1918927; note: nearly all actives have a fitted effect of over 30% in size; note: potency is the fitted concentration of half-maximal effect). Summed up:
as §2

Assay [10] can be described thus: Quantitative High-Throughput drug screen in 47 multiple myeloma cell lines against the NCATS MIPE library collection: ARP1_JJKsccF8 cell viability assay (AID 1918928; note: nearly all actives have a fitted effect of over 40% in size; note: potency is the fitted concentration of half-maximal effect). Summed up:
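CellTiter-Glo luminescence after 48 h exposure gives viability, scaled between DMSO-only (100%) and media-only (0%) controls. Library compounds are pinned onto 500 myeloma cells per well, incubated at 37C with 5% CO2.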

A short description of assay [11]: Primary redox qHTS assay for identification of artifact compounds. (AID 1845223). In a few lines:
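Redox-cycling detection via DTT (250 uM final) oxidation coupled to Amplex Red (25 uM)/HRP (250 mU/mL) in HBSS. 15 min preincubation plus 30 min after DTT, room temperature. Ex/Em 525/598 nm; 4-parameter Hill fit against DMSO and 10 uM DA3003.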

A short description of assay [12]: Quantitative High-Throughput drug screen in 47 multiple myeloma cell lines against the NCATS MIPE library collection: ARD_JJKsccE7 cell viability assay (AID 1918929; note: potency is the fitted concentration of half-maximal effect). Summed up:
as §2

Assay [13] in a line: Quantitative High-Throughput drug screen in 47 multiple myeloma cell lines against the NCATS MIPE library collection: Karpas620_DSMZ cell viability assay (AID 1918959). Note: nearly all actives have a fitted effect of over 30% in size. Note: potency is the fitted concentration of half-maximal effect. Summed up:
as §1

Chain of Glutathione peroxidase 1 (Homo sapiens) (P07203 whole entry, looked up): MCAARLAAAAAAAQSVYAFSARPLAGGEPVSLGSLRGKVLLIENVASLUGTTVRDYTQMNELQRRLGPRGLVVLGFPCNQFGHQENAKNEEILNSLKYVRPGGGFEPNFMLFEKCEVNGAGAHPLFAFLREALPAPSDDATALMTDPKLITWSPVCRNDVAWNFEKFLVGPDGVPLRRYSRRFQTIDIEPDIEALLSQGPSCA
Chain of Phospholipid hydroperoxide glutathione peroxidase GPX4 (Homo sapiens) (P36969 whole entry, looked up): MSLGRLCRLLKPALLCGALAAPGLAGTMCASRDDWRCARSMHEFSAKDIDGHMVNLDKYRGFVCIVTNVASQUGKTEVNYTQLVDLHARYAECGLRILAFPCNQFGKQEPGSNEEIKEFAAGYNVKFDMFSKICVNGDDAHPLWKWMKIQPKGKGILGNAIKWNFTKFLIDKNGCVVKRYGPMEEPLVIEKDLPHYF

Take `Fc1cc(-c2cccc3ncc(-c4cnn(C5CCNCC5)c4)nc23)cc(F)c1CN1CCOCC1`: the Potency result in [1], in [2], in assay [3], in assay [4] and in assay [5] was “inactive” each time. Besides, the Potency in assay [6] was 18.7 µM (active); in assay [7], 7.43 µM (active); in [8], 20.9 µM (active); in assay [9] it was 8.33 µM (active); in assay [10], 16.6 µM (active).

Consider `NCC(=O)Nc1ccc(-n2nc(C(F)(F)F)cc2-c2ccc3c(ccc4ccccc43)c2)cc1`, for which the Potency entry in [1], in assay [2], in [3], in assay [4], in [5] and in assay [11] was “inactive” throughout. The Potency result in [13] was “inactive”. Besides, the Potency was 18.7 µM (active) in assay [7], 0.0662 µM (active) in assay [9], 23.5 µM (active) in assay [10] and 0.148 µM (active) in assay [12].

Turning to `Cc1ccc(NC(=O)C2(c3ccc4c(c3)OC(F)(F)O4)CC2)nc1-c1cccc(C(=O)O)c1`, the Potency result in assay [1], in [3], in assay [4] and in assay [11] was “inactive” each time. The Potency entry was “inactive and 14.1 µM (active)” in assay [2]; 0.0469 µM (active) in assay [6]; 0.0526 µM (active) in [7]; 0.0833 µM (active) in [8]; 0.0526 µM (active) in assay [9]; 0.0264 µM (active) in assay [10]. Further, the Potency in assay [12] is 0.0469 µM (active); in assay [13], 0.166 µM (active).

Turning to `Cc1ccc(C(=O)Nc2cccc(C(F)(F)F)c2)cc1-c1ccc2nc(NCCN3CCOCC3)ncc2c1`, the Potency entry in [1], in [2], in assay [3], in assay [4] and in assay [11] was “inactive” in each case. Moreover, the Potency was 10.5 µM (active) in assay [6]; 13.2 µM (active) in [7]; 16.6 µM (active) in [8]; 3.72 µM (active) in assay [9]; 8.33 µM (active) in assay [10]; 2.64 µM (active) in assay [12].

Regarding `Cn1c(=O)n(-c2ccc(C(C)(C)C#N)cc2)c2c3cc(-c4cnc5ccccc5c4)ccc3ncc21`, the Potency entry in assay [1], in [2], in assay [3], in [4], in assay [5] and in [11] was “inactive” in each case. The results for the Potency in [6], in assay [8] and in assay [10] were 0.0093 µM (active), 0.833 µM (active) and 0.0187 µM (active), respectively.

With `Clc1cccc(-c2nnnn2Cc2cccnc2)c1Cl`, the Potency entry in assay [1], in [2], in assay [3], in assay [4], in assay [11] and in assay [6] was “inactive” each time. The Potency result in assay [8], in assay [9], in [10] and in assay [12] was “inactive” in each case.

Regarding `CNC(=O)c1ccccc1Nc1nc(Nc2ccc(N3CCOCC3)cc2OC)ncc1Cl`, the Potency entry in assay [1], in assay [2], in assay [3] and in assay [11] was “inactive” each time. Further, the Potency was 1.89 µM (active) in assay [4]; 13.2 µM (active) in assay [6]; 0.148 µM (active) in assay [7]; 0.418 µM (active) in assay [9]; 0.935 µM (active) in assay [10]; 0.0935 µM (active) in assay [12].

On to `CC(C)Nc1cc(C(F)(F)F)cc2nc(NC(=O)c3cccnc3)nn12`, for which the Potency entry in assay [1], in assay [2], in assay [3], in [4], in assay [11] and in assay [12] was “inactive” throughout. Moreover, the Potency in assay [8] was 14.8 µM (active).

For the compound `CS(=O)(=O)c1ccc(-c2cnc(N)c(C(=O)Nc3ccccc3)n2)cc1`, the Potency result in [1], in assay [2], in assay [3], in [4], in assay [11] and in assay [12] was “inactive” in each case. In addition, in [6], the Potency was 18.7 µM (active).

Consider `Nc1nc(Nc2ccc(S(N)(=O)=O)cc2)nn1C(=O)c1c(F)cccc1F`, for which the Potency entry in [1], in [2], in [3], in [4] and in [11] was “inactive” each time. The Potency in assay [6] was 4.18 µM (active); in [7], 2.64 µM (active); in assay [9], 2.09 µM (active); in [10], 9.35 µM (active); in assay [12], 5.26 µM (active); in assay [13] it was 5.9 µM (active).

As to `CCN(CC)CCNC(=O)c1ccc2nc(-c3ccccc3)c(-c3ccc(CN4CCC(n5c(=O)[nH]c6ccccc65)CC4)cc3)nc2c1`, the Potency entry in [1], in assay [2], in assay [3], in [4] and in assay [11] was “inactive” each time. Further, the Potency in assay [6] was 14.8 µM (active); in [7] it was 0.662 µM (active); in [9], 1.05 µM (active); in [12] it was 2.64 µM (active); in [13] it was 0.935 µM (active).

Consider `COc1ccc(F)c(F)c1C(=O)c1cnc(NC2CCN(S(C)(=O)=O)CC2)nc1N`, for which the Potency entry in assay [1], in assay [2], in assay [3], in assay [4] and in [11] was “inactive” each time. Moreover, the Potency in assay [6] is 2.35 µM (active); in assay [7] it was 1.18 µM (active); in assay [9], 0.833 µM (active); in assay [10], 2.35 µM (active); in assay [12], 1.18 µM (active).

Consider `COc1cc2c(Nc3ccc(NC(=O)c4ccccc4)cc3)ncnc2cc1OCCCN1CCOCC1`, for which the Potency result in assay [1], in assay [2], in assay [3], in assay [4], in assay [11] and in assay [13] was “inactive” each time. Further, the Potency in [7] was 8.33 µM (active); in assay [10], 20.9 µM (active).

Consider `Cc1c(NC(=O)OC[C@@H]2COCCN2)cn2ncnc(Nc3ccc4c(cnn4Cc4cccc(F)c4)c3)c12`, for which the Potency entry in assay [1], in [2], in assay [3], in [4] and in [11] was “inactive” each time. Moreover, the Potency is 1.32 µM (active) in assay [6], 0.833 µM (active) in [7], 3.32 µM (active) in [9] and 11.8 µM (active) in assay [12].

On to `O=C(Nc1cc(C(F)(F)F)cc(C(F)(F)F)c1)c1cc(Cl)ccc1O`, for which the Potency result in [1], in [2], in assay [3], in [5] and in assay [11] was “inactive” in each case. The Potency in assay [6] was 1.32 µM (active); in assay [7], 1.87 µM (active); in [8], 1.48 µM (active); in assay [9], 0.235 µM (active); in assay [10], 1.05 µM (active); in assay [12], 0.209 µM (active).

Regarding `C[C@@H]1COC(Nc2ccc3ncnc(Nc4ccc(OCc5nccs5)c(Cl)c4)c3c2)=N1`, the Potency entry in [1], in assay [2], in assay [4] and in assay [11] was “inactive” each time. Moreover, the Potency was 19 µM (active) in assay [3]; 16.6 µM (active) in [6]; 2.64 µM (active) in assay [7]; 1.05 µM (active) in [8]; 4.69 µM (active) in [9]; 4.18 µM (active) in assay [12]. Besides, the Potency in [13] was 14.8 µM (active).

`C=CC(=O)N1CCC[C@@H](n2nc(-c3ccc(Oc4ccccc4)cc3)c3c(N)ncnc32)C1`: the Potency entry in [1], in assay [2], in [3], in assay [5] and in assay [11] was “inactive” in each case.

Regarding `COc1cc(C)c(Sc2cnc(NC(=O)c3ccc(CNC(C)C(C)C)cc3)s2)cc1C(=O)N1CCN(C(C)=O)CC1` (configuration not stated), the Potency entry in [1], in [2], in assay [3], in assay [4], in [11] and in assay [9] was “inactive” each time. Besides, the Potency entry in [13] is “inactive”. Further, the Potency in assay [6] was 14.8 µM (active); in assay [7], 2.35 µM (active); in [8], 16.6 µM (active); in [10], 16.6 µM (active).

Turning to `Cc1cn2cc(C(=O)N(C)CCO)cc(N[C@@H]3CCOc4cccc(C)c43)c2n1`, the Potency result in assay [1], in [2], in assay [3], in [5], in assay [11] and in [7] was “inactive” throughout. Also, the Potency entry in assay [9], in assay [10] and in [13] was “inactive” throughout.

Consider `COc1cc(C(=O)N2CCC(N3CCN(C)CC3)CC2)ccc1Nc1ncc2c(n1)N(C)c1ccccc1C(=O)N2C`, for which the Potency result in assay [1], in assay [2], in assay [3], in assay [4] and in assay [11] was “inactive” in each case. The Potency in assay [6] is 3.72 µM (active); in [7], 2.64 µM (active); in assay [9] it was 2.35 µM (active); in assay [10], 2.35 µM (active); in [12] it was 1.66 µM (active).
